PubChem BioAssay AID1159580 (chemical genetic matrix, 2015)
Hit rate of the full screen: of about 5,500 compounds, about 2,000 (36%) were called active. Another 18% or so got no clear call; they are omitted. Cut-off read from the data, not from the text of the source: active = normalized growth mostly below about 0.91 (no sharp cut-off); inconclusive = no clear call, values can overlap the other calls; inactive = mostly above about 0.92. The list shows a part of the results.

Assay: chemical genetic growth profiling, strain panel (AID 1159580);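 note: tested at 20 µM; growth read once vehicle control cultures reached saturation at 30 °C; 1 = growth at the plate median or of vehicle wells; lower values mean less growth of the strain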
Conditions: growth OD

Measured: normalized growth

COc1c(C2COc3cc4c(cc3C2=O)CC(O)C(C)(C)O4)ccc2c1CCC(C)(C)O2 (configuration not stated)
inactive: S. cerevisiae deletion strains, locus YBR021W, strain FUR4, stronger effect = lower value 0.992 | S. cerevisiae deletion strains, locus YBR229C, strain ROT2, stronger effect = lower value 1.01 | S. cerevisiae deletion strains, locus YCL029C, strain bik1, stronger effect = lower value 1.01 | S. cerevisiae deletion strains, locus YDL035C, strain GPR1, stronger effect = lower value 1.02 | S. cerevisiae deletion strains, locus YDL074C, strain BRE1, stronger effect = lower value 1.05 | S. cerevisiae deletion strains, locus YDL101C, strain DUN1, stronger effect = lower value 1.02 | S. cerevisiae deletion strains, locus YDL134C, strain PPH21, stronger effect = lower value 1.05 | S. cerevisiae deletion strains, locus YDL185W, strain tfp1, stronger effect = lower value 1.05 | S. cerevisiae deletion strains, locus YDL192W, strain arf1, stronger effect = lower value 1.01 | S. cerevisiae deletion strains, locus YDR101C, strain arx1, stronger effect = lower value 0.982 | S. cerevisiae deletion strains, locus YDR162C, strain NBP2, stronger effect = lower value 1.02 | S. cerevisiae deletion strains, locus YDR318W, strain mcm21, stronger effect = lower value 1.01 | S. cerevisiae deletion strains, locus YDR388W, stronger effect = lower value 1.03 | S. cerevisiae deletion strains, locus YDR502C, strain sam2, stronger effect = lower value 1.04 | S. cerevisiae deletion strains, locus YEL061C, strain CIN8, stronger effect = lower value 1.01 | S. cerevisiae deletion strains, locus YER110C, stronger effect = lower value 1.02 | S. cerevisiae deletion strains, locus YER155C, strain BEM2, stronger effect = lower value 1.02 | S. cerevisiae deletion strains, locus YER167W, strain BCK2, stronger effect = lower value 1.01 | S. cerevisiae deletion strains, locus YGL078C, strain dbp3, stronger effect = lower value 1.02 | S. cerevisiae deletion strains, locus YGL086W, strain mad1, stronger effect = lower value 1.01 | S. cerevisiae deletion strains, locus YGL248W, strain PDE1, stronger effect = lower value 1.06 | S. cerevisiae deletion strains, locus YGR078C, strain PAC10, stronger effect = lower value 1.02 | S. cerevisiae deletion strains, locus YGR135W, strain pre9, stronger effect = lower value 1.07 | S. cerevisiae deletion strains, locus YGR252W, strain gcn5, stronger effect = lower value 1.04 | S. cerevisiae deletion strains, locus YHR030C, strain SLT2, stronger effect = lower value 1.01 | S. cerevisiae deletion strains, locus YHR079C, strain IRE1 (second series), stronger effect = lower value 1.02 | S. cerevisiae deletion strains, locus YHR094C, strain hxt1, stronger effect = lower value 1 | S. cerevisiae deletion strains, locus YHR129C, strain ARP1, stronger effect = lower value 1.02 | S. cerevisiae deletion strains, locus YHR200W, strain rpn10, stronger effect = lower value 1.03 | S. cerevisiae deletion strains, locus YIL066C, strain RNR3, stronger effect = lower value 1.04 | S. cerevisiae deletion strains, locus YIL073C, strain SPO22, stronger effect = lower value 1.08 | S. cerevisiae deletion strains, locus YIL125W, strain kgd1, stronger effect = lower value 1.01 | S. cerevisiae deletion strains, locus YIR030C, strain dcg1, stronger effect = lower value 1.03 | S. cerevisiae deletion strains, locus YJL095W, strain BCK1, stronger effect = lower value 1.05 | S. cerevisiae deletion strains, locus YJL134W, strain LCB3, stronger effect = lower value 0.995 | S. cerevisiae deletion strains, locus YJL168C, strain set2, stronger effect = lower value 1.03 | S. cerevisiae deletion strains, locus YJL187C, strain SWE1 (second series), stronger effect = lower value 1.04 | S. cerevisiae deletion strains, locus YJR043C, strain POL32, stronger effect = lower value 1.01 | S. cerevisiae deletion strains, locus YKL009W, strain mrt4, stronger effect = lower value 1.01 | S. cerevisiae deletion strains, locus YKL068W, stronger effect = lower value 1.01 | S. cerevisiae deletion strains, locus YKL085W, strain MDH1 (second series), stronger effect = lower value 1.01 | S. cerevisiae deletion strains, locus YKL085W, strain MDH1, stronger effect = lower value 1.01 | S. cerevisiae deletion strains, locus YKL190W, strain CNB1, stronger effect = lower value 1.01 | S. cerevisiae deletion strains, locus YKR001C, strain vps1, stronger effect = lower value 1.04 | S. cerevisiae deletion strains, locus YLR039C, strain RIC1, stronger effect = lower value 1.11 | S. cerevisiae deletion strains, locus YLR058C, strain SHM2, stronger effect = lower value 1.02 | S. cerevisiae deletion strains, locus YLR102C, strain apc9, stronger effect = lower value 1.01 | S. cerevisiae deletion strains, locus YLR268W, strain sec22, stronger effect = lower value 0.997 | S. cerevisiae deletion strains, locus YLR342W, strain FKS1 (second series), stronger effect = lower value 1.04 | S. cerevisiae deletion strains, locus YLR371W, strain rom2, stronger effect = lower value 1.03 | S. cerevisiae deletion strains, locus YLR418C, strain cdc73, stronger effect = lower value 1.08 | S. cerevisiae deletion strains, locus YML016C, strain PPZ1, stronger effect = lower value 1 | S. cerevisiae deletion strains, locus YML032C, strain rad52, stronger effect = lower value 1.01 | S. cerevisiae deletion strains, locus YML124C, strain tub3, stronger effect = lower value 1 | S. cerevisiae deletion strains, locus YMR078C, strain ctf18, stronger effect = lower value 1.02 | S. cerevisiae deletion strains, locus YMR223W, strain ubp8, stronger effect = lower value 1.02 | S. cerevisiae deletion strains, locus YMR263W, strain SAP30, stronger effect = lower value 1 | S. cerevisiae deletion strains, locus YMR307W, strain GAS1, stronger effect = lower value 1.13 | S. cerevisiae deletion strains, locus YNL067W, strain RPL9B, stronger effect = lower value 1.01 | S. cerevisiae deletion strains, locus YNL153C, strain GIM3, stronger effect = lower value 1.06 | S. cerevisiae deletion strains, locus YNL233W, strain BNI4, stronger effect = lower value 1.04 | S. cerevisiae deletion strains, locus YNL250W, strain rad50, stronger effect = lower value 1.05 | S. cerevisiae deletion strains, locus YNL271C, strain bni1, stronger effect = lower value 1.01 | S. cerevisiae deletion strains, locus YNL298W, strain CLA4, stronger effect = lower value 1.02 | S. cerevisiae deletion strains, locus YNL307C, strain MCK1, stronger effect = lower value 1.01 | S. cerevisiae deletion strains, locus YNR052C, strain pop2, stronger effect = lower value 1.03 | S. cerevisiae deletion strains, locus YOL006C, strain TOP1, stronger effect = lower value 1.06 | S. cerevisiae deletion strains, locus YOL012C, strain htz1 0.808 | S. cerevisiae deletion strains, locus YOL147C, strain pex11, stronger effect = lower value 1 | S. cerevisiae deletion strains, locus YOR061W, strain CKA2, stronger effect = lower value 1.01 | S. cerevisiae deletion strains, locus YOR069W, strain VPS5, stronger effect = lower value 1.01 | S. cerevisiae deletion strains, locus YOR136W, strain idh2, stronger effect = lower value 1.02 | S. cerevisiae deletion strains, locus YOR144C, strain elg1, stronger effect = lower value 1.01 | S. cerevisiae deletion strains, locus YOR184W, strain ser1, stronger effect = lower value 0.971 | S. cerevisiae deletion strains, locus YOR316C, strain cot1, stronger effect = lower value 1.01 | S. cerevisiae deletion strains, locus YPL241C, strain CIN2, stronger effect = lower value 0.99 | S. cerevisiae deletion strains, locus YPR119W, strain clb2, stronger effect = lower value 1.02 | S. cerevisiae deletion strains, locus YPR141C, strain kar3, stronger effect = lower value 1.01 | S. cerevisiae deletion strains, locus YPR163C, strain tif3, stronger effect = lower value 1.03 | S. cerevisiae deletion strains, locus YPR167C, strain met16, stronger effect = lower value 1.04 | S. cerevisiae deletion strains, strain wtn01, stronger effect = lower value 1 | S. cerevisiae strains, strain wild type, stronger effect = lower value 1.03
